# Results: PubChem BioAssay
# Biological target: Alpha-bungarotoxin (Bungarus multicinctus) (UniProt P60615)
# Test: compounds binding labelled alpha-BTX control protein – biochemical, small-molecule microarray, Alexa647 label, 635/667 nm fluorescence, artefact control for SMM control protein annotation, profiling panel (AID 1117)
# Conditions: alpha-BTX-A647 binding fluorescence, higher = more signal
# Chain of Alpha-bungarotoxin (Bungarus multicinctus) (P60615 whole entry, looked up): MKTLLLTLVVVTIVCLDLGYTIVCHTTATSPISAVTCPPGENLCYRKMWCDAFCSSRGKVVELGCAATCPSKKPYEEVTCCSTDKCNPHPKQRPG
row,Compound,composite z-score
1,C=CCC(OC(C)=O)[C@@H]1[C@@H](N(Cc2ccc(-c3ccccc3)cc2)C(=O)Cc2ccc(OC)cc2)c2cc(OCCCO)ccc2N1C(=O)c1ccc2ccccc2n1 (some centres not stated),0.819
2,COC(=O)C(CC#Cc1ccc2c(c1)[C@]1(C(=O)N2)[C@H](C(=O)NC[C@H](O)c2ccccc2)[C@H]2C(=O)O[C@H](c3ccccc3)[C@H](c3ccccc3)N2[C@@H]1c1ccc(OCCO)cc1)C(=O)OC,2.23
3,COc1ccc(C(O)C2C=CC3C(=O)N(c4ccccc4)C(=O)C3N2Nc2ccc([N+](=O)[O-])cc2)cc1OCc1ccccc1 (configuration not stated),1.27
4,CC(=O)NCCCC[C@@H]1NC(=O)[C@@H]2C[C@H](C(=O)NCCCCN(C)C)[C@H](c3ccc(O)cc3)N2C1=O,-0.602
5,CC(C)C(=C=CC[C@H](O)c1cccc(OCCO)c1)C[C@H](O)COCc1ccccc1,0.0589
6,CC(C)C(=C=CC[C@@H](O)c1ccccc1OCCO)C[C@@H](O)c1ccccn1,0.125
7,O=C1O[C@@H](c2ccccc2)[C@@H](c2ccccc2)N2[C@@H](c3ccccc3OCCO)[C@]3(C(=O)Nc4ccc(C#CC5(O)CCCCCC5)cc43)[C@@H](C(=O)Nc3nc4ccccc4s3)[C@H]12,0.744
8,C=CCN1C(=O)[C@]2(O[C@H](CCO)[C@@H]([Si](C)(C)c3ccc(OC)cc3)[C@@H]2C)c2cc(NC(=O)[C@H](C)O)ccc21,0.69

# Biological target: Albumin (Bos taurus) (UniProt P02769)
# Test: compounds binding labelled BSA control protein – biochemical, small-molecule microarray, Alexa647 label, 635/667 nm fluorescence, artefact control for SMM control protein annotation, profiling panel (AID 1118);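 also: score merges 667 nm emission intensity and signal-to-noise per printed compound spot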
# Conditions: BSA-A647 binding, fluorescence 635 nm, higher = more signal
# Chain of Albumin (Bos taurus) (P02769 whole entry, looked up): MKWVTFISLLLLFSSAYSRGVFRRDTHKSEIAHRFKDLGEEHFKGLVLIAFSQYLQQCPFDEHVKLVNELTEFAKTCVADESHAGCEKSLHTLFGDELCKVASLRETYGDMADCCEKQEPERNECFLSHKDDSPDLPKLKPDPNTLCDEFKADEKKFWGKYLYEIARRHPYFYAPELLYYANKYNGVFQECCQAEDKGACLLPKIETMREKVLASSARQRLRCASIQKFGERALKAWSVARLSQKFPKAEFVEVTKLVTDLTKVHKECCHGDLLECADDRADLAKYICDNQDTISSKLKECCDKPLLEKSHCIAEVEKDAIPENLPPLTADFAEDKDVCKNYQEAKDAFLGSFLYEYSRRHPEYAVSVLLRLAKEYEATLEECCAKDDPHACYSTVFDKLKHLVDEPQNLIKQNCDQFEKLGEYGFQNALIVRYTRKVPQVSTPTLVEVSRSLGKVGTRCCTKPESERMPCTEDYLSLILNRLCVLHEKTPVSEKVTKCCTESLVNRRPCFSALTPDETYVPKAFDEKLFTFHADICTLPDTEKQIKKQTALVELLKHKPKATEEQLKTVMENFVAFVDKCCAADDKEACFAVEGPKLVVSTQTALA
row,Compound,composite z-score
1,CCCN1C(=O)[C@@]2(CCC(=O)OC(C)(C)C)N=C(c3ccc(OCCCO)cc3)O[C@H]2c2ccccc21,0.556
2,O=C(O)[C@H]1C[C@H]2C(=O)NCC(=O)N2[C@H]1c1ccc(O)cc1,0.346
3,CC(C)c1ccc(NN2C(C(O)c3ccc(N(C)C)cc3)C=CC3C(=O)N(c4ccccc4)C(=O)C32)cc1 (configuration not stated),0.961
4,CCC[C@@H]1C=C(C(=O)O)[C@H](c2ccc(C)cc2)N1S(=O)(=O)c1ccc(C)cc1,0.972
5,CC(C)c1ccc(NN2C(C(O)c3c(F)cccc3Cl)C=CC3C(=O)N(c4ccccc4)C(=O)C32)cc1 (configuration not stated),0.913
6,CC(C)=CCCC(C)=CC(O)C1C=CC2C(=O)N(c3ccccc3)C(=O)C2N1Nc1ccccc1 (configuration not stated),0.977
7,COCC1=C2[C@@H](CCc3ccccc3)OB(O)C[C@@H]2[C@@H]2C(=O)N(Cc3ccccc3)C(=O)[C@@H]2C1,0.818
8,COC(=O)[C@@]1(Cc2ccc(OC)cc2)[C@H]2c3cc(C(=O)N4CCCC4)n(CCc4c[nH]c5cc(F)ccc45)c3C[C@H]2CN1C(=O)c1ccccc1,0.957
9,CC(C)N1CC=CC23O[C@@H]4C=CCOC(=O)[C@@H]4[C@H]2C(=O)N(CCO)[C@@H]3C1=O (some centres not stated),-0.0355
10,COC(=O)C(CC#Cc1ccc2c(c1)[C@]1(C(=O)N2)[C@H](c2ccc(OCCO)cc2)N2[C@H](c3ccccc3)[C@H](c3ccccc3)OC(=O)[C@H]2[C@@H]1C(=O)NC[C@H](O)c1ccccc1)C(=O)OC,0.819
11,CC(C)NC(=O)[C@@]1(Cc2ccccc2I)c2ccccc2C(=O)N(Cc2ccccc2)[C@H]1c1ccc(CO)cc1,0.162
12,CCOC(=O)C[C@H]1[C@H](OC(=O)Cc2ccc3c(c2)OCO3)[C@@H](NC(=O)c2ccc(-c3ccccc3)cc2)c2cc(OCCCO)ccc2N1C(=O)c1ccccc1,0.731
13,CC(c1ccccc1)C(O)C1C=CC2C(=O)NC(=O)C2N1Nc1ccccn1 (configuration not stated),0.183
14,COc1ccc(C#Cc2ccc3c(c2)[C@]2(C(=O)N3)[C@H](c3ccc(O)cc3)N3[C@H](c4ccccc4)[C@H](c4ccccc4)OC(=O)[C@H]3[C@@H]2C(=O)NC[C@H](O)c2ccccc2)cc1,0.363
15,O=C1O[C@H](c2ccccc2)[C@H](c2ccccc2)N2[C@H]1[C@@H](C(=O)O)[C@]1(C(=O)Nc3ccc(C#CC4(O)CCCCCC4)cc31)[C@H]2c1ccc(OCCO)cc1,0.906
16,NCCCCCCNC(=O)[C@H]1C[C@H]2C(=O)NCC(=O)N2[C@H]1c1cccc(OCCO)c1,-0.512
17,C=CCOC(=O)[C@H]1[C@@H]2C(=O)O[C@@H](c3ccccc3)[C@@H](c3ccccc3)N2[C@@H](c2ccc(OCCOC(=O)[C@@H]3C[C@@H]4C(=O)NCC(=O)N4[C@@H]3c3ccc(O)cc3)cc2)[C@]12C(=O)Nc1ccccc12,0.212
18,[N-]=[N+]=Nc1ccccc1C[C@]1(C(=O)NCCN2CCOCC2)N=C(c2ccc(OCCCO)cc2)O[C@H]1c1ccccc1,0.323
19,CC(C)N1C(=O)C[C@@](C(=O)NCc2ccccc2)(c2ccc([N+](=O)[O-])cc2)[C@H]1c1ccc(CO)cc1,0.467
